TcdB inh – TcdB glycohydrolase inhibitors, primary screen, biochemical, single point, plate reader; Toxin B (Clostridioides difficile), P18177; TcdB glycohydrolase enzymatic assay; inhibition, % at 9.99 µM; 0.24% of 350,000 active; AID 652162, 2013; in the data active means inhibition above about 10%
Mtb BioA inh – M. tuberculosis BioA enzyme inhibitors, primary screen, biochemical, plate reader, single point, HTS; inhibition, % at 9.99 µM; purified M. tuberculosis BioA enzyme; 0.096% of 360,000 active; AID 602481, 2012; 7,8-diaminopelargonic acid synthase BioA (Mycobacterium tuberculosis); in the data active means inhibition above about 40%
ugtP null kill – growth inhibition of ugtP-null S. aureus, primary screen, RN4220 ugtP deletion, OD600; 16 h; growth inhibition, % (test concentration not listed); 0.54% of 330,000 active; in the data active means growth inhibition above about 68%;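 further: plate controls were untreated wells for no effect and antibiotic for full effect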
Yp Topo-I inh – Yersinia pestis topoisomerase I inhibitors, primary screen, biochemical, cleavage product accumulation, plate reader, single point; DNA topoisomerase I (Yersinia pestis CO92); 0.064% of 360,000 active; Y. pestis Topo-I cleavage product accumulation; activity, % at 10 µM; in the data active means activity above about 50%, passing the limit was not always enough
RN4220 kill – growth inhibition of S. aureus RN4220, primary screen, OD600; 16 h; inhibition, % (no concentration beside the values); 0.33% of 330,000 active; AID 1259311, 2017; in the data active means inhibition above about 85%;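 further: plate controls were untreated cells for no effect and reference antibiotic for full effect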
Mtb hypoxia inh – PubChem AID 1159583; 0.1% of 300,000 active; M. tuberculosis hypoxia-regulated fluorescent reporter, fluorescence; fluorescence inhibition, % (concentration not given with the values); in the data active means fluorescence inhibition mostly above about 23%, no sharp cut-off; inactive means mostly below about 17%
* = called active by the depositor. In the library only some 0.75% were active in any assay of this set; here they are far more common.

Cc1cc(C)cc(CSCC(=O)NN=Cc2ccc(OCC(=O)NCc3ccco3)cc2)c1 was read as ugtP null kill -23.1, RN4220 kill 1.0 and Mtb hypoxia inh -0.9.
COc1cc(C=NO)cc(Br)c1OCc1cccc(Cl)c1 was read as ugtP null kill 76.1 and RN4220 kill -1.7.
Screening Cc1c(CCC(=O)O)c(=O)oc2cc3occ(-c4ccc(Cl)cc4)c3cc12 returned TcdB inh -1.9, Mtb BioA inh 3.5, ugtP null kill 30.1, Yp Topo-I inh 0.9, RN4220 kill 29.0 and Mtb hypoxia inh 14.5.
`Cc1nc2ccccc2c(=O)n1N=Cc1ccccn1` gave ugtP null kill 4.4, RN4220 kill 4.3 and Mtb hypoxia inh -4.3.
Screening Cc1nc2cc(C(=O)NCc3ccc4c(c3)OCO4)ccc2n1-c1ccc(Br)cc1 returned TcdB inh -0.1, ugtP null kill 95.5*, Yp Topo-I inh 30.0, RN4220 kill -16.3 and Mtb hypoxia inh 0.2.
Oc1ccc(C=NNc2nc(N3CCCC3)nc(N3CCCC3)n2)cc1O was read as ugtP null kill -17.8, RN4220 kill -5.1 and Mtb hypoxia inh -5.6.
For CCCCC1CCCO[C@@](C(=O)NCc2ccccn2)(C(F)(F)F)C1 (some centres undefined) the results were ugtP null kill 0.1, RN4220 kill 3.8 and Mtb hypoxia inh -7.7.
For O=C1C(=O)c2c(C(=O)c3ccccc3)coc2-c2ccccc21 the results were TcdB inh -2.6, Mtb BioA inh -9.1, ugtP null kill 85.9*, Yp Topo-I inh -4.2, RN4220 kill 93.5* and Mtb hypoxia inh 4.0.
Screening CCCCCn1c(=O)c(C(=O)Nc2nc3ccccc3[nH]2)c(O)c2ccccc21 returned TcdB inh 0.8, Mtb BioA inh -0.1, ugtP null kill 100.6*, Yp Topo-I inh -3.5, RN4220 kill 82.7 and Mtb hypoxia inh 1.2.
CCN(Cc1ccccc1)C(=O)c1oc2ccc(C)cc2c1C was read as TcdB inh 1.4, Mtb BioA inh 0.0, ugtP null kill 65.4, Yp Topo-I inh 53.4*, RN4220 kill 5.7 and Mtb hypoxia inh 18.9.
`Cc1ccc(COc2ccc(Br)cc2C=NO)cc1` gave ugtP null kill 99.9* and RN4220 kill -9.3.
`CC(C)(C)c1ccc(OCc2cnc(Cl)s2)cc1` gave TcdB inh 0.5, ugtP null kill 74.2, Yp Topo-I inh -2.9, RN4220 kill 2.0 and Mtb hypoxia inh 39.3*.
For CCCCCCC[N+](CC)(CC)CCCCc1ccc(Cl)cc1 the results were TcdB inh 1.5, Mtb BioA inh 4.8, ugtP null kill 100.3*, Yp Topo-I inh -4.7, RN4220 kill 94.5* and Mtb hypoxia inh 23.3.
Screening O=C1NC(=S)SC1=Cc1ccccc1Cl returned TcdB inh 3.4, ugtP null kill 99.9*, Yp Topo-I inh 2.1, RN4220 kill 98.4* and Mtb hypoxia inh 10.9.
For Cc1[nH]n(-c2ccc(F)cc2)c(=O)c1C=Nc1sc2c(c1C#N)CCCC2 the results were ugtP null kill 0.1 and RN4220 kill 1.9.
CCCc1nnc(NC(=O)c2c(O)c3cccc4c3n(c2=O)CCC4)s1 was read as ugtP null kill 95.7*, RN4220 kill 88.4* and Mtb hypoxia inh 3.1.
For CC(C)(C)N/N=C1\CC(c2ccccc2)Oc2ccccc21 (centres undefined) the results were Yp Topo-I inh 13.0.
COc1ccc(/C=C/C(=O)NCC2COc3ccccc3O2)c(OC)c1 (centres undefined) was read as TcdB inh 0.7, Mtb BioA inh -0.3, ugtP null kill 98.7*, Yp Topo-I inh 19.9, RN4220 kill -4.8 and Mtb hypoxia inh 0.0.
`CCCC1CC(C(=O)NC(C(C)O)C2OC(SC)C(O)C(O)C2O)N(C)C1` (centres undefined) gave ugtP null kill 99.5* and RN4220 kill 100.4*.
Cc1ccc(S(=O)(=O)NN2C(=O)/C(=C/c3ccc(C(=O)O)cc3)SC2=S)cc1 was read as TcdB inh -0.9, Mtb BioA inh -0.7, ugtP null kill 16.8, Yp Topo-I inh 0.6, RN4220 kill 12.2 and Mtb hypoxia inh 1.7.
Screening CN1c2ccsc2C(=NNc2ccccc2)CS1(=O)=O returned ugtP null kill 96.3*, RN4220 kill 82.7 and Mtb hypoxia inh 12.6.
For Cc1cccc(NC(=O)CCC(=O)NN=Cc2cc([N+](=O)[O-])ccc2O)c1 the results were ugtP null kill 84.5*, RN4220 kill 94.2* and Mtb hypoxia inh 5.2.
Screening CC(C)CC(NC(=O)c1nc[nH]c1C(=O)NC(CCCCNC(=O)OC(C)(C)C)C(=O)OC(C)(C)C)C(=O)OCc1ccccc1 (centres undefined) returned ugtP null kill 3.5, RN4220 kill -3.8 and Mtb hypoxia inh -3.3.
For O=C(OCc1ccccc1)N1CCC2CC1c1c(Cl)cccc12 (centres undefined) the results were TcdB inh 0.7, Mtb BioA inh 1.8, ugtP null kill 9.0, Yp Topo-I inh 58.6*, RN4220 kill 11.1 and Mtb hypoxia inh -7.6.
Cc1ccc(C(C)C)c(OCc2ccc(C(=O)NN=Cc3ccc(C(=O)O)cc3)cc2)c1 was read as ugtP null kill 25.8, RN4220 kill 8.4 and Mtb hypoxia inh 8.1.
`O=C(Cn1c(=O)cnc2ccccc21)Nc1cccc(S(=O)(=O)N2CCOCC2)c1` gave TcdB inh -0.4, Mtb BioA inh 3.3, ugtP null kill 2.8, Yp Topo-I inh 10.5, RN4220 kill 5.7 and Mtb hypoxia inh 28.3*.
For Cc1onc(-c2ccccc2)c1C(=O)NN=Cc1ccco1 the results were ugtP null kill 6.7, RN4220 kill 3.1 and Mtb hypoxia inh 5.3.
`COc1ccc(C(=O)Nc2cc(Cl)ccc2C(=O)O)cc1` gave TcdB inh 28.6*, ugtP null kill 22.6, Yp Topo-I inh -3.6, RN4220 kill 37.2 and Mtb hypoxia inh 14.2.
For CC(=O)OCC(=O)Nc1ccc([N+](=O)[O-])cc1Cl the results were TcdB inh 1.2, ugtP null kill 2.7, Yp Topo-I inh 5.7, RN4220 kill 3.2 and Mtb hypoxia inh 2.1.
CCc1ccc2c(c1)/C(=C/C(=O)c1cccs1)C(=O)N2 was read as Mtb BioA inh -0.7, ugtP null kill 97.1*, Yp Topo-I inh -12.7, RN4220 kill 97.0* and Mtb hypoxia inh 15.1.
Cn1cc(C(=O)c2ccc(Cl)cc2Cl)cc1C(=O)NN=C(N)COc1ccc(F)cc1 was read as ugtP null kill -20.1, RN4220 kill -7.0 and Mtb hypoxia inh -3.6.
For Cc1nc2nc(SCC(=O)NCCN3CCOCC3)nn2c(C)c1Cc1ccccc1 the results were ugtP null kill 7.2, Yp Topo-I inh 6.7, RN4220 kill 4.0 and Mtb hypoxia inh 6.8.

Screening results from PubChem BioAssay.
